Measurements as given in the supplement of paper PMC3334620.
In all, about 33,000 sequences were measured (“E-score (-0.5 to 0.5)”: median about -0.036, highest 2% from about 0.37 on). For the sample, the highest values were picked, then their nearest neighbours and some sequences at random.

molecular target: T1, Yer064c (UniProt P40041); assay: PBM E-score (8-mer binding enrichment) (E-score (-0.5 to 0.5)); higher = stronger / more preferred TF binding; settings: protein concentration: 200 nM; construct: GST-full length
T1 sequence: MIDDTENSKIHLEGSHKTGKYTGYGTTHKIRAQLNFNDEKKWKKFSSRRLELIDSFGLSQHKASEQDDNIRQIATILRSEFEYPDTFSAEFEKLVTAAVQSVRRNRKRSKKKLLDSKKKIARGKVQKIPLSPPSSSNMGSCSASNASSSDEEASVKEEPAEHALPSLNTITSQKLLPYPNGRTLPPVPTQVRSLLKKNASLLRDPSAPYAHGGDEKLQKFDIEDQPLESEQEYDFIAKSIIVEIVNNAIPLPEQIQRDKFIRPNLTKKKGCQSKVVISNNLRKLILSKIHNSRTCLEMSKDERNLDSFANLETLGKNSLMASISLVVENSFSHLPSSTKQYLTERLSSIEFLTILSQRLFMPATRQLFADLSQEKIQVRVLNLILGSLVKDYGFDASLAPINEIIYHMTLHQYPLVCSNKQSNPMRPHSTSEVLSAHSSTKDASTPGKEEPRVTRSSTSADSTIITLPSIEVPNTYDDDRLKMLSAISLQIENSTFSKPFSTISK
Procedure, shortened: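 Masliner-normalised scans of fluorescent anti-GST signal were the basis for scoring. That signal came from GST-tagged yeast transcription factors applied at about 100-200 nM to double-stranded universal all-10-mer Agilent arrays on fresh or once-stripped slides. Each ungapped eight-base word, pooled with its reverse complement, received an E-score from the Universal PBM Analysis Suite.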

Row | Sequence | PBM E-score
1 | CCTAATTA | -0.151
2 | AGCGATCA | -0.0759
3 | GTTGACTA | 0.457
4 | GCCCTTAA | -0.185
5 | CTTAATCA | 0.45
6 | CGTCATGA | 0.253
7 | GGTGGCTA | 0.181
8 | AAGTGATG | 0.0804
9 | GACTCCCA | 0.381
10 | CAATAGTG | 0.0438
11 | ACTAGTCT | 0.345
12 | AGTAGTTA | 0.112
13 | CGATTAGA | 0.0752
14 | ACACGACC | -0.0158
15 | GGATCGTA | -0.118
16 | TACTACTA | 0.0844
17 | GCTTTCAA | 0.0808
18 | AGTCAAAG | 0.406
19 | ATCGATAG | 0.0388
20 | CCGGTTAA | -0.0828
21 | AAATCATA | 0.387
22 | AGGCTACC | -0.0969
23 | ATCAAATC | 0.21
24 | CATCAGGA | -0.0161
25 | TCCCTTCA | 0.091

Row | Sequence | PBM E-score
26 | ACTCTCAA | 0.257
27 | ACATAGTA | 0.0874
28 | GTTTGCTA | 0.0898
29 | AGCGTTAG | -0.0809
30 | CCTTACAG | -0.2
31 | CCGCCAAG | -0.149
32 | CCCTCTGC | -0.226
33 | CCACAAAG | -0.0168
34 | AACTCGAC | 0.0909
35 | CACTTACC | 0.0118
36 | ACAGCCTA | -0.0814
37 | CCAGTCGC | -0.0128
38 | AGTGACTA | 0.469
39 | ACAGACTA | 0.0746
40 | CATGACTA | 0.491
41 | AGAGACTC | 0.386
42 | TACGACAA | 0.0113
43 | CCTCAGCA | -0.202
44 | CTGGATTC | 0.00174
45 | CGGTTACC | 0.0378
46 | AATCAATG | 0.236
47 | GTCTTGTA | 0.0119
48 | AACGCACA | -0.185
49 | ATCACATC | 0.143
50 | CGGCGAGC | -0.108

Row | Sequence | PBM E-score
51 | ATTCTCTA | 0.0286
52 | CGTCTTAA | -0.00451
53 | ACTCACGC | 0.357
54 | GTGACGGA | -0.0635
55 | AGATGGTC | -0.295
56 | ACGACTAT | 0.401
57 | AACCAGTC | 0.171
58 | ATGTATTA | 0.0655
59 | CCTTCTAG | -0.244
60 | CAGACTAC | 0.215
61 | ATCCAAAC | 0.00765
62 | AAGTCAAT | 0.305
63 | GAGGACTC | 0.387
64 | AGGAATCG | 0.235
65 | AGAGAGTC | 0.409
66 | AATTCGGT | 0.107
67 | TAGAGTAA | 0.0416
68 | TATAATCA | 0.387
69 | CACTAATC | 0.191
70 | CAGTGATC | 0.0804
71 | ACCTTCGA | 0.00431
72 | ATGATTCG | 0.437
73 | TACTCATA | 0.343
74 | AGTTCATG | 0.215
75 | ACTCATAG | 0.385

Row | Sequence | PBM E-score
76 | CCACGTTC | -0.218
77 | AGAGTCTC | 0.332
78 | AGTCGCTA | 0.371
79 | AGAGTCTG | 0.147
80 | AAGGGATG | -0.176
81 | GCGTGAAA | -0.106
82 | ATGCAAGA | 0.139
83 | ATCCTTAG | -0.107
84 | GTCAATCA | 0.389
85 | CGTCAGGA | -0.0376
86 | AGTCGCAC | 0.353
87 | AGGTGGAC | -0.133
88 | GACGACCC | -0.217
89 | ATCGTGAG | 0.124
90 | GAGCACGC | -0.163
91 | CGGACTAC | 0.248
92 | AAGTCAGT | 0.362
93 | TCGTCAGA | -0.15
94 | AGGTCATA | 0.171
95 | CGTCAGTA | 0.0514
96 | AAATGATT | 0.437
97 | ACGATTAA | 0.26
98 | TGTCAACA | -0.18
99 | CGTCAAAG | 0.0679
100 | GATTCAAA | 0.371

Row | Sequence | PBM E-score
101 | ACGTCAAC | 0.0642
102 | ATTCATCC | 0.119
103 | CCTGCGCA | -0.352
104 | GAGAGTCC | 0.256
105 | GAATCACC | 0.456
106 | AGGTAGTG | -0.0767
107 | GTAGTCAA | 0.445
108 | GGTGATAA | -0.111
109 | CCTCTGAA | -0.0251
110 | ACGCTGTA | -0.00895
111 | GATGAATC | 0.387
112 | TCTCATCA | 0.115
113 | CCGGATTA | -0.0124
114 | AGACGACC | -0.0204
115 | CTTGACTA | 0.435
116 | TACTCACA | 0.367
117 | GAACTAGA | 0.0303
118 | CATAGCAA | -0.0521
119 | AATCATCC | 0.468
120 | AGGGAGTA | 0.0389
121 | AATATATC | -0.0361
122 | CGGCGATA | 0.143
123 | CCTCACAA | 0.038
124 | ACATGAGA | 0.284
125 | AATTAGTG | 0.0657

Row | Sequence | PBM E-score
126 | AGGACTAG | 0.275
127 | TAGATGAA | 0.00973
128 | CATAGTGG | -0.088
129 | ACGTCCGG | -0.217
130 | CCTCTGCA | -0.264
131 | AGTCAACC | 0.442
132 | ACATCATC | 0.212
133 | TATGAATA | 0.0885
134 | AATCATGC | 0.432
135 | ATTCATTC | 0.122
136 | AGTCGCCA | 0.356
137 | CTAATCAC | 0.393
138 | AGCGAGTG | 0.0737
139 | CGTACTCA | 0.335
140 | CCATCATA | -0.0232
141 | ACGGTACG | 0.0345
142 | GCAACTGC | -0.0982
143 | ATATATCA | -0.0122
144 | GGAGTCAC | 0.485
145 | CTGTAGTC | 0.416
146 | ACTCTCAG | 0.125
147 | AAGATTTC | 0.0103
148 | ACTGGGAC | 0.0246
149 | TACTACGA | 0.181
150 | ACTTTACT | 0.159

Row | Sequence | PBM E-score
151 | GACCTTTA | -0.0143
152 | AGTGAGTA | 0.355
153 | CCCGTGCC | -0.103
154 | ATATTGGC | -0.228
155 | AATTAATT | 0.177
156 | ACCGGCGG | -0.156
157 | GAATCAGC | 0.417
158 | AATCATCA | 0.463
159 | CGGTAGTC | 0.409
160 | ATCGACAG | -0.109
161 | AGTCGTCC | 0.364
162 | AGACTCAG | 0.434
163 | GGGAGCCA | -0.00881
164 | ATTGATTA | 0.286
165 | ATCGTCAC | -0.00908
166 | GCCAAGGC | -0.214
167 | ACTGTCCG | -0.022
168 | ATGATTTC | 0.403
169 | ATGAGTCG | 0.474
170 | ACGGATTA | 0.1
171 | GTCGCTCA | 0.171
172 | AACTCGTA | -0.019
173 | CTAATCAG | 0.286
174 | AGAAGTAT | 0.0717
